Values joined by “and” are separate entries in the source; they are usually repeats but may differ in a detail not shown here. Equal entries are not always repeated. Structures can show the parent of a compound that is named as a salt. Among all 5,800 compounds or so, about 620 (11%) showed activity. For the sample, actives were picked, then their nearest neighbours and some compounds at random. A number with no mark means an inactive call.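 How the source made its calls: active = score above a cut-off or among the top three wells of a plate; in these data no inactive exceeds 0.85.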

This assay deals with primary human hepatic stellate cells (donor 1). Description: scaled lipid accumulation score (0 = DMSO-like, 1 = nortriptyline-like); higher = stronger HSC inactivation (lipid re-accumulation), active = hit call of the paper. The following applies: 48 h. Here is the method: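 Primary lipid accumulation screen in primary human hepatic stellate cell myofibroblasts (donor 1, passage 8) in 384-well plates. 100 nL of library compound was pin-transferred into 30 µL medium in duplicate, and cells were treated for 48 h. The 'Scaled' score combines distance from plate baseline, toxicity and reproducibility penalties, and is normalised to nortriptyline (positive) and DMSO (negative) controls on each plate. A hit is defined as scaled >0.85 or among the top 3 wells per plate.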

Where [1] appears, read: library stock concentration: 1 mM.
[2] abbreviates: library stock concentration: 10 mM.
[3] abbreviates: library stock concentration: 80 uM.
Setting [4] is: library stock concentration: 400 uM.
Setting [5] is: library stock concentration: 2 mM.
Setting [6] is: library stock concentration: 3.33 mM.

Turning to `C=C1CCC(O)C/C1=C\C=C1\CCCC2(C)C1CCC2C(C)CCC(O)C(C)(C)O` (stereo not given) [24,25-Dihydroxyvitamin D3], the “scaled lipid accumulation score” value under setting [1] was 0.016.

Take `O=C(O)CCC/C=C\C[C@H]1C(=O)C[C@@H](O)[C@@H]1/C=C/[C@@H](O)COc1ccccc1` [16-phenoxy tetranor Prostaglandin E2]: the “scaled lipid accumulation score” value under setting [1] is not above 0.

For the compound `CCCCCCCCCCCCCCCCCCCCCCCC(=O)NCCS(=O)(=O)O` [N-Lignoceroyl Taurine], under setting [1], the “scaled lipid accumulation score” value is 0.009.

As to `CCCCCC(O)C=CC1C(O)CC(O)C1CC=CCCCC(=O)O` (stereo not drawn) [8-epi-Prostaglandin F2a], the “scaled lipid accumulation score” value under setting [1] was not above -0.021.

As to `O=C(Cc1ccccc1)Nc1nc2ccc(Cl)cc2c2nc(-c3ccco3)nn12`, the “scaled lipid accumulation score” value under setting [2] is 0.596.

Regarding `CC(C)NC[C@@H](C(=O)N1CCN(c2ncnc3c2[C@H](C)C[C@H]3O)CC1)c1ccc(Cl)cc1` [listing 1 of 2 here], the “scaled lipid accumulation score” value runs as follows: under setting [3], not above -0.016; under setting [4], not above -0.016; under setting [5], 0.083; under setting [6], 0.174; under setting [2], 0.257.

With `CC(C)NC[C@@H](C(=O)N1CCN(c2ncnc3c2[C@H](C)C[C@H]3O)CC1)c1ccc(Cl)cc1` [listing 2 of 2 here], the “scaled lipid accumulation score” value under setting [2] was 0.881 (active).

Take `CCCCCCCC/C=C\CCCCCCCC(=O)OCC(CO)OC(=O)CCCCCCC/C=C\CCCCCCCC` (stereo not given) [1,2-Dioleoyl-glycerol (18:1)]: under setting [1], the “scaled lipid accumulation score” value is 0.004.

`COc1cc(N2CCC(C(N)=O)CC2)ccc1Nc1nc(N)c(Cl)c(Nc2ccccc2S(=O)(=O)C(C)C)n1`: the “scaled lipid accumulation score” value under setting [3] is not above 0, the “scaled lipid accumulation score” value under setting [4] was not above 0, the “scaled lipid accumulation score” value under setting [5] is 0.025 and the “scaled lipid accumulation score” value under setting [2] was 0.537.

As for `O=C(O)CCCCCCC1C(=O)NC(=O)N1CCC(O)C1CCCCC1` (stereo not given), the “scaled lipid accumulation score” value under setting [1] is not above 0.

As for `COc1cc(OC)c(C(=O)CCCCN2CCC3(CC2)NC(=O)NC3=O)cc1NS(=O)(=O)c1ccc(C(F)(F)F)cc1.Cl`, under setting [2], the “scaled lipid accumulation score” value is 0.941 (active).

Regarding `O=C(O)CN(CC(=O)O)Cc1cc2c(cc1O)Oc1cc(O)c(CN(CC(=O)O)CC(=O)O)cc1C21OC(=O)c2ccccc21` [Calcein], the “scaled lipid accumulation score” value under setting [2] is 0.169.

Regarding `COc1ccc2c(c1)c(CC(=O)Oc1ccc(-c3cc(=S)ss3)cc1)c(C)n2C(=O)c1ccc(Cl)cc1`, under setting [1], the “scaled lipid accumulation score” value was not above 0.

With `COC(=O)[C@H](Cc1ccccc1)NC(=O)/C=C/c1ccc(O)cc1`, under setting [1], the “scaled lipid accumulation score” value was 0.011.

With `C[C@H](NC(=O)CCc1nc2ccccc2c(=O)[nH]1)c1ccccc1`, the “scaled lipid accumulation score” value reads like this: under setting [6], not above -0.009; under setting [2], not above 0.

As for `CCCCCC#CCC#CCC#CCCCCCCC(=O)O` [8,11,14-Eicosatriynoic Acid], under setting [1], the “scaled lipid accumulation score” value was not above 0.

In the case of `CC(C)C[C@H](NC(=O)[C@@H](COC(C)(C)C)NC(=O)[C@H](Cc1ccc(O)cc1)NC(=O)[C@H](CO)NC(=O)[C@H](Cc1c[nH]c2ccccc12)NC(=O)[C@H](Cc1cnc[nH]1)NC(=O)[C@@H]1CCC(=O)N1)C(=O)N[C@@H](CCCNC(=N)N)C(=O)N1CCC[C@H]1C(=O)NNC(N)=O`, the “scaled lipid accumulation score” value (library stock concentration: 9.6 mM) is 0.046.

With `CC(C)C[C@H](NC(=O)[C@@H](COC(C)(C)C)NC(=O)[C@H](Cc1ccc(O)cc1)NC(=O)[C@H](CO)NC(=O)[C@H](Cc1c[nH]c2ccccc12)NC(=O)[C@H](Cc1cnc[nH]1)NC(=O)[C@@H]1CCC(=O)N1)C(=O)N[C@@H](CCCNC(=N)N)C(=O)N1CCC[C@H]1C(=O)NNC(N)=O` [Goserelin acetate], where the note is “library stock concentration: 1.6 mM”, the “scaled lipid accumulation score” value is not above -0.006.

As for `CCCCCCCC(=O)OC[C@H](CO)OC(=O)CCCCCCC` [1,2-Dioctanoyl-sn-glycerol], the “scaled lipid accumulation score” value under setting [1] was 0.009.

Consider `CCCCCCCC(=O)OC[C@H](CO)OC(=O)CCCCCCC` [1,2-Dioctanoyl-SN-glycerol], for which the “scaled lipid accumulation score” value under setting [1] was not above -0.021.

`COc1ccc(NC(=O)c2ccc(-c3ccc(-c4noc(C)n4)cc3C)cc2)cc1OCCN(C)C`: the “scaled lipid accumulation score” value under setting [2] is 0.491.

`Br.Br.CN(C)CCCc1cc(C(=O)Nc2ccc(-c3ccncc3)cc2)ccc1O`: under setting [2], the “scaled lipid accumulation score” value is 1.13 (active).

In the case of `Cc1ccc(NC(=O)c2cccc(N(C)C)c2)cc1NC(=O)c1ccc(O)cc1`, the “scaled lipid accumulation score” value under setting [2] was not above -0.004.

With `CC(C)CCCC(C)N` (stereo not given) [Octodrine], where the note is “library stock concentration: 15.5 mM”, the “scaled lipid accumulation score” value was 0.024.

For `CCC(CC)CC1(C(=O)Nc2ccccc2SC(=O)C(C)C)CCCCC1`, the “scaled lipid accumulation score” value reads like this: under setting [6], not above 0; under setting [2], not above 0.

As for `Cc1nc(-c2ccc(C(F)(F)F)cc2)sc1C(=O)NCc1ccc(OC(C)(C)C(=O)O)cc1`, the “scaled lipid accumulation score” value under setting [1] is not above 0.

Take `CN(C)CCC=C1c2ccccc2COc2ccccc21` [Doxepin]: the “scaled lipid accumulation score” value under setting [2] was 0.731.

Turning to `CN(C)CCC=C1c2ccccc2CCc2ccccc21.Cl` [Amitriptyline HCl], the “scaled lipid accumulation score” value under setting [2] was 0.863 (active).

On to `CN(C)CC/C=C1/c2ccccc2COc2ccc(CC(=O)O)cc21` [Olopatadine HCl], for which the “scaled lipid accumulation score” value was not above 0 under setting [6] and not above 0 under setting [2].

Take `CN(C)CC/C=C1/c2ccccc2COc2ccc(CC(=O)O)cc21` [Olopatadine]: the “scaled lipid accumulation score” value (library stock concentration: 5.9 mM) was not above -0.006.

For the compound `CN(C)CCC=C1c2ccccc2CCc2ccccc21` [Amitriptyline HCl], the “scaled lipid accumulation score” value under setting [6] is 0.187.

As to `CN(C)CCC=C1c2ccccc2COc2ccccc21` [Doxepin hydrochloride], the “scaled lipid accumulation score” value is 0.633. The “scaled lipid accumulation score” value under setting [2] was 0.495 and 0.707 and 0.72.

Regarding `CN(C)CCC=C1c2ccccc2CCc2ccccc21` [Amitriptyline hydrochloride], the “scaled lipid accumulation score” value was 0.347 (library stock concentration: 6.4 mM) and 0.6 under setting [2].

Consider `CN(C)CC/C=C1/c2ccccc2COc2ccc(CC(=O)O)cc21`, for which the “scaled lipid accumulation score” value under setting [2] is not above 0.

Take `C(=C/CCN(C)C)(/c1c2cccc1)\c3c(cccc3)CC2.Cl` [Amitriptyline hydrochloride]: the “scaled lipid accumulation score” value under setting [2] was 1.11 (active).

As for `CN(C)CCC1(c2ccc(Cl)cc2)Cc2ccccc2C(=O)O1` (stereo not given), the “scaled lipid accumulation score” value under setting [2] is 0.575.

For `CN(C)CCC=C1c2ccccc2CCc2ccccc21` [Annoyltin], under setting [2], the “scaled lipid accumulation score” value was 0.841.

As to `CN(C)CC/C=C1/c2ccccc2COc2ccccc21.Cl` [Doxepin hydrochloride], the “scaled lipid accumulation score” value (library stock concentration: 6.3 mM) is 1.34 (active).

For `CN(C)CCC=C1c2ccccc2CCc2ccccc21` [Amitryptiline hydrochloride], the “scaled lipid accumulation score” value was 0.821.

For the compound `C[C@H]1[C@H](OC(=O)CCC(=O)O)O[C@@H]2O[C@@]3(C)CC[C@H]4[C@H](C)CC[C@@H]1[C@@]24OO3` [Artesunate], the “scaled lipid accumulation score” value is, setting by setting: under setting [6], 0.009; (library stock concentration: 5.2 mM) not above 0; under setting [2], not above 0.

Take `C[C@H]1[C@H](OC(=O)CCC(=O)O)O[C@@H]2O[C@@]3(C)CC[C@H]4[C@H](C)CC[C@@H]1[C@@]24OO3`: under setting [2], the “scaled lipid accumulation score” value was not above 0.

Values taken from the supplement of paper PMC9135407.
